Experimental data reported in PubChem BioAssay (NCI).
The panel holds about 79,000 compounds, 15% with a hit somewhere; the sample as a whole holds those more often. No stated cut-off is given here; in the data, active means growth inhibition above about 70%; inactive means the rest.

What was measured:
[1] = NCI Yeast Anticancer Drug Screen. Data for the rad50 strain (AID 155);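 further: 0% = growth of vehicle-only cultures of the same strain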; details: S. cerevisiae rad50 strain growth inhibition; at 50.0 µM; stronger effect = higher value
Procedure, shortened: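 A DNA repair-deficient yeast mutant serves as the test organism; compound-induced growth inhibition is calculated against vehicle-treated cells.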

[2] = NCI Yeast Anticancer Drug Screen. Data for the mec2-1 strain (AID 157); details: S. cerevisiae mec2-1 strain, at 50.0 µM, stronger effect = higher value
Procedure, shortened: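 Strain: mec2-1 (DNA repair/cell cycle alteration). Compound exposure, then growth measured; inhibition expressed relative to vehicle.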

[3] = NCI Yeast Anticancer Drug Screen. Data for the sgs1 mgt1 strain (AID 161);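 further: 0% = growth of cultures given vehicle only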; details: S. cerevisiae sgs1 mgt1 strain, at 50.0 µM, stronger effect = higher value
Procedure, shortened: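 Read-out: growth inhibition vs vehicle controls. Cells: mutant yeast strain deficient in DNA damage repair.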

[4] = NCI Yeast Anticancer Drug Screen. Data for the cln2 rad14 strain (AID 165);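 further: 0% = growth equal to vehicle treated cultures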; details: S. cerevisiae cln2 rad14 strain, at 50.0 µM, stronger effect = higher value
Procedure, shortened: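 Compounds are applied to the cln2 rad14 yeast strain, and growth is then compared with that of vehicle-treated cultures to give inhibition.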

[5] = NCI Yeast Anticancer Drug Screen. Data for the bub3 strain (AID 167); details: S. cerevisiae bub3 mutant strain, at 50.0 µM, stronger effect = higher value
Procedure, shortened: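 Inhibition values come from growth of compound-treated mutant yeast normalised to vehicle-treated controls.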

[6] = NCI Yeast Anticancer Drug Screen. Data for the mlh1 rad18 strain (AID 175); details: S. cerevisiae mlh1 rad18 strain growth inhibition; at 50.0 µM; stronger effect = higher value
Procedure, shortened: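 Read-out is yeast growth inhibition, calculated against vehicle-only controls. The compound was applied to a strain engineered with DNA damage repair alterations.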

Measured: growth inhibition

CCOP(=O)(O)C(c1ccccc1)c1ccccc1
inactive: [1] -2.45% | [2] 7.5% | [3] 3.5% | [4] -10.7% | [5] 5.3% | [6] 6.85%

COC1(OC)CC2C(=O)N(Cc3ccccc3)C1C=C2S(=O)(=O)c1ccccc1 (stereo unspecified)
inactive: [1] 2.5% | [2] 9.65% | [3] -18.2% | [4] -47.5% | [5] 1.55% | [6] 8.25%

C/C(CC(=O)Nc1ccc(Cl)c(Cl)c1)=N/NC(=O)C[n+]1ccccc1
inactive: [1] 16.8% | [2] 5.15% | [3] 7.45% | [4] -19.6% | [5] 5.85% | [6] 29.2%

CC(=O)Nc1ccc(/C=N/NS(=O)(=O)c2ccc(C)cc2)cc1
inactive: [1] 0.3% | [2] 34.7% | [3] 16.9% | [4] -1.85% | [5] 30.6% | [6] 17.1%

O=[N+]([O-])c1ccc(/C=N\NC(=S)Nc2ccc3cn[nH]c3c2)cc1
inactive: [1] 19.9% | [2] 14.6% | [3] 7.6% | [4] -1.7% | [5] 17.4% | [6] -9.65%

O=C(O)c1cccc(SS(=O)(=O)c2cccc(C(=O)O)c2)c1
inactive: [1] -18.4% | [2] -13.4% | [3] -10.1% | [4] 9.45% | [5] 7.5% | [6] -7.45%

CC(=O)OC1CC2CCC1(c1ccccc1)C2 (stereo unspecified)
inactive: [1] 0.85% | [2] -25.1% | [3] 0.4% | [4] 14.4% | [5] -1.2% | [6] 3.15%

CCOC(=O)c1ccc(NCc2ccc3oc(=O)c(-c4ccccc4)nc3c2)cc1
inactive: [1] -14.7% | [2] -16.6% | [3] -12.8% | [4] 22.2% | [5] -17.7% | [6] -17.4%

CCC(C(=O)O)C1=CCCc2c(C)ccc(C)c21 (stereo unspecified)
inactive: [1] 23.6% | [2] 13.2% | [3] 21.6% | [4] 25.3% | [5] 11.7% | [6] 23.2%

Cc1ccc(S(=O)(=O)Nn2c(-c3ccccc3)c(C#N)c(-c3ccc([N+](=O)[O-])cc3)c(C#N)c2=O)cc1
inactive: [1] -0.65% | [2] 16.2% | [3] 8.6% | [4] 11.6% | [5] 20.1% | [6] 37%

Fc1ccccc1CSc1n[nH]c(=S)c2nc[nH]c12
inactive: [1] 4.05% | [2] 8.3% | [3] 17.8% | [4] -12.3% | [5] 0.3% | [6] 12%

Cc1ccc2c(C)cc(=O)n(C)c2c1
inactive: [1] 4.7% | [2] 11.2% | [3] 9.6% | [4] 4.9% | [5] -0.25% | [6] 15.1%

CC(=O)Nc1ccc(CCNC(=O)c2ccc3ccccc3c2O)cc1
inactive: [1] -21.8% | [2] -33.1% | [3] -15.2% | [4] -6.35% | [5] -11.8% | [6] -13.4%

CN(C)CCC(=O)c1cccnc1
inactive: [1] 9.9% | [2] -17.1% | [3] -3.35% | [4] -4.8% | [5] 5.65% | [6] -1.2%

CCCCCCCCCCCCCCCCCC(=O)OCC(O)CO (stereo unspecified)
inactive: [1] -2.85% | [2] -16.8% | [3] 2.85% | [4] 7.2% | [5] -0.45% | [6] 7%

CC(NN(C)C(=S)Nc1ccccc1)c1ccccn1 (stereo unspecified)
inactive: [1] -6.7% | [2] -7.15% | [3] -9.15% | [4] -10.8% | [5] -4.75% | [6] -0.1%

CCCOC(=O)/C=C(\Cl)C(=O)OCCC
inactive: [1] -0.95% | [2] 4.15% | [3] 0.65% | [4] -23.2% | [5] -45.6% | [6] -5.8%

CCCCCCCCCCN(CCCCCCCCCC)C(C)C(O)c1ccc2cc(Br)c3ccccc3c2c1 (stereo unspecified)
inactive: [1] -12.4% | [2] -13.2% | [3] -15.8% | [4] -16.9% | [5] -12.5% | [6] -14.3%

CCOC(=O)C1=C(C(=O)c2ccc(OC)cc2)C(c2cccc([N+](=O)[O-])c2)C(C(=O)c2ccc(OC)cc2)=C(C(=O)OCC)N1
inactive: [1] -30.8% | [2] -1.6% | [3] -2.5% | [4] -2.85% | [5] -6.45% | [6] 2%

N=C1C(O)=CC(=O)C(O)=C1C(=O)O
inactive: [1] -9.1% | [2] 3.9% | [3] 0% | [4] 1.95% | [5] -13% | [6] 3.7%

O=C(NC12CC3CC(NC(=O)c4ccccc4)(CC(C1)c1ccccc13)C2)c1ccccc1
inactive: [1] 42.9% | [2] 40.2% | [3] 57.4% | [4] 27.4% | [5] 52.5% | [6] 38.4%

O=C1CC(NC(=O)C(F)(F)F)c2c1csc2Br (stereo unspecified)
inactive: [1] -20.6% | [2] -2.55% | [3] -9.1% | [4] -12.6% | [5] -11% | [6] 20.2%

CC(C)CC(NC(=O)CNC(=O)CNC(=O)OCc1ccccc1)C(=O)O (stereo unspecified)
inactive: [1] -0.1% | [2] 7.75% | [3] -2.1% | [4] -21.8% | [5] -0.9% | [6] 10.8%

NNC(=O)CC(=O)N(C(=O)/C=C/c1ccccc1)c1ccc(Cl)cc1
inactive: [1] -11.9% | [2] -16.9% | [3] 15.1% | [4] 24% | [5] -14.5% | [6] 19.4%

Cc1ccc(NC(=O)Nc2ccc(C)cc2)cc1
inactive: [1] 0.7% | [2] -14.9% | [3] -12.8% | [4] -9.25% | [5] -2.3% | [6] -18.1%

N=c1nc2n(cc1F)[C@@H]1O[C@H](CO)[C@@H](O)[C@@H]1O2
inactive: [1] 13.4% | [2] -3.75% | [3] 4.3% | [4] 8.55% | [5] 12.6% | [6] -12.2%

Cc1ccc(S(=O)(=O)N/N=C(\C(=N/OCc2ccccc2)c2ccccc2)c2ccccc2)cc1
inactive: [1] 43.4% | [2] -3.75% | [3] 27.6% | [4] 14.8% | [5] 10.8% | [6] 9.65%

C[Si](Cn1ccc(=O)n(C[Si](C)(c2ccccc2)c2ccccc2)c1=O)(c1ccccc1)c1ccccc1
inactive: [1] -3.7% | [2] -7.65% | [3] -12.3% | [4] -13.9% | [5] -2.4% | [6] 15.2%

CC1(C=O)CCCC2(C)[C@@H]1CCC13CC(CO)C(CC[C@H]12)C3 (stereo partly specified)
inactive: [1] 19.4% | [2] 5.7% | [3] 10.8% | [4] 16.6% | [5] 14.1% | [6] 18.6%

CC(C)(C)c1cc(CN2CCOCC2)cc(C(C)(C)C)c1O
inactive: [1] 8% | [2] 5% | [3] 0.7% | [4] 0.15% | [5] -3.15% | [6] 14.3%

O=C1CC(SC(=S)N2CCCCC2)C(=O)N1c1ccccc1 (stereo unspecified)
inactive: [1] -19.6% | [2] 7.55% | [3] -2.55% | [4] -30.2% | [5] 7.25% | [6] 13.2%

O=C(O)C1CSC(c2ccccc2O)N1 (stereo unspecified)
inactive: [1] -17.6% | [2] -2.75% | [3] -4.6% | [4] -26.9% | [5] 5.4% | [6] -8.75%

C=CCOc1c(C)cc(C)cc1C
inactive: [1] 5.3% | [2] -17.4% | [3] -5.95% | [4] -16.3% | [5] -14.8% | [6] -6.85%

O=C1CCC(=O)N1Cl
inactive: [1] 1.05% | [2] -1% | [3] -3.6% | [4] -13.3% | [5] -5.75% | [6] -13.8%

FC1(F)C(F)(F)C(F)(F)C2(F)C(F)(F)C(F)(F)C(F)(F)C(F)(F)C2(F)C1(F)F (stereo unspecified)
inactive: [1] -25.2% | [2] -21.2% | [3] -17.7% | [4] 7.25% | [5] -0.8% | [6] -8.5%

N#CCCNCCC[Si]12OCCN(CCO1)CCO2
inactive: [1] 6.5% | [2] 1.35% | [3] 10.5% | [4] 56.9% | [5] 7.15% | [6] 2.4%

NCC(O)c1cc(I)c(Oc2ccc(O)cc2)c(I)c1 (stereo unspecified)
inactive: [1] 7.65% | [2] -19.8% | [3] -22.6% | [4] 12.3% | [5] -1.35% | [6] -11.5%

CCCC(=O)OCC(COC(=O)CCC)OC(=O)CCC
inactive: [1] -26.8% | [2] -8.35% | [3] -17.4% | [4] 24.6% | [5] 4.9% | [6] 7.1%

COc1ccc(/C=C2\CCC(CNc3cc(C)on3)C2=O)cc1 (stereo unspecified)
inactive: [1] 21.5% | [2] -14.6% | [3] 17.1% | [4] 37.1% | [5] 29.1% | [6] -19.4%

COc1ccc(S(=O)(=O)Oc2ccc(Cl)cc2)cc1
inactive: [1] -2.35% | [2] 11.6% | [3] 18.1% | [4] -234% | [5] 42.5% | [6] 9.05%

COC1=CC(=O)C=C(C)C1=O
inactive: [1] 19.4% | [2] -11.9% | [3] -8.1% | [4] 29.7% | [5] 4% | [6] 2%
